Data on 51 compounds can be found in PubChem BioAssay AID485270 (The Scripps Research Institute Molecular Screening Center, 2010).

Structures are written as SMILES. Out of some 330,000 compounds screened, about 5,800 (1.8%) were called active. Shown is part of a subset that was picked to be rich in actives. Values without a mark were called inactive. Cut-off read from the data, not from the text of the source: active = inhibition mostly above about 38% (no sharp cut-off); inactive = mostly below about 40%.

The target of this assay is Orexin/Hypocretin receptor type 1 (Homo sapiens) (UniProt O43613). Description: blocks the human orexin 1 receptor (AID 485270).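 Note: 0% = agonist challenge alone and 100% = reference antagonist.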 The conditions noted are these: OX1R-expressing cells, FRET antagonist read-out; at 6.6 µM; active compounds read high.
Orexin/Hypocretin receptor type 1 (Homo sapiens), sequence (O43613 whole entry, looked up): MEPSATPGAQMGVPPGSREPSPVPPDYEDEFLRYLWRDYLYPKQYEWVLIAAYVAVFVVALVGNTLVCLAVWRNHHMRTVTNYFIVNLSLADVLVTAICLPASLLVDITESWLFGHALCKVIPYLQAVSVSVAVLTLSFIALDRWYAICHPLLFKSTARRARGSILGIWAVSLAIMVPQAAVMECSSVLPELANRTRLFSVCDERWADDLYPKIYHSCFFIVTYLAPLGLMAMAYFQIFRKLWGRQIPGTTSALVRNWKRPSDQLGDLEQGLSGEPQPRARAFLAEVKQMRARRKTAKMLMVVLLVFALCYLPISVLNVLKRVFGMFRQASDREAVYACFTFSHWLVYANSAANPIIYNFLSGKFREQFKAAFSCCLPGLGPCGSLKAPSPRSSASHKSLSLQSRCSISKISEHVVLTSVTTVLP
The term inhibition denotes the change of the read-out against control, counted positive when it falls. With `Oc1ccc(N=Cc2c(O)ccc3ccccc23)cc1`, the inhibition was 54.4% (active).
The same measure for `CN(C(=O)c1cccc(NC(=O)Cc2cccc([N+](=O)[O-])c2)c1)C1CCCCC1`: 10.1%; for `CSc1ccc(/C=N\NC(=O)CC(=O)NC(C)C)cc1`: 9.93%; for `CC1CCCCC1NC(=O)COc1ccc(C#N)cc1` (stereo unspecified): 1.71%.
As for `CC1(C(=O)N/N=C/c2cc3c(cc2Br)OCO3)CC1(Br)Br` (stereo unspecified), the inhibition is 26.7%.
As to `O=C(Nc1ccccc1)N1CCN(C(=O)Nc2ccccc2)CC1`, the inhibition is 7.94%.
The same measure for `CNC[C@@H]1Oc2c(NS(C)(=O)=O)cccc2C(=O)N([C@@H](C)CO)C[C@H]1C`: -1.47%.
In the case of `CC(C)CC1(C)NC(=O)N(CC(=O)Nc2ccc3c(c2)OCCO3)C1=O` (stereo unspecified) it was 5.05%; in that of `COc1ccc(CNc2nc3c(c(=O)[nH]c(=O)n3C)n2Cc2ccccc2)cc1`, -5.7%; in that of `Nc1[nH][nH]c(=O)c1N=Nc1ccc2c(c1)OCO2`, 84.8% (active).
`COc1cc(/C=N\Nc2nc(-c3cccs3)c(NC(C)=O)s2)ccc1O`: the inhibition is 8.13%.
`COc1ccc(C(=O)NCC(=O)N/N=C/c2ccc([N+](=O)[O-])o2)cc1OC`: the inhibition was 40%.
On to `O=C(Nc1ccccc1Cl)/C(Cl)=C(\Cl)S(=O)c1ccccc1` (stereo unspecified), for which the inhibition was 87.9% (active).
In the case of `O=C1N=C(N2CCCC2)S/C1=C\c1cccc(Br)c1` it was 35.7%.
The same measure for `Fc1ccc2cnc(-c3ccccc3)cc2c1`: 1.78%; for `COc1ccccc1N1CC(C(=O)NCCN2C(=O)S/C(=C\c3cccnc3)C2=O)CC1=O` (stereo unspecified): 29.4%; for `O=C(O)C1CCCN(S(=O)(=O)c2cccc3cccnc23)C1` (stereo unspecified): 4.71%.
In the case of `COc1ccccc1-c1nnc(NC(=O)c2ccc3ncsc3c2)o1`, the inhibition is 8.4%.
In the case of `C[C@H](NS(=O)(=O)c1ccc(Cl)cc1)C(=O)OCC(=O)N1CCOCC1`, the inhibition was 1.59%.
In the case of `COc1ccc(S(=O)(=O)N(C)C[C@H]2Oc3ccc(NS(=O)(=O)c4cccs4)cc3CC(=O)N([C@H](C)CO)C[C@H]2C)cc1` it was 8.61%; in that of `CCOCCCNC(=O)c1cc2c(=O)n3ccccc3nc2s1`, 32.8%.
Consider `COc1cc(-c2nnc(NC(=O)C3=COCCO3)o2)cc(OC)c1OC`, for which the inhibition was 4.19%.
The same measure for `CN(C)C(=O)CCc1ccc2c3c([nH]c2c1)[C@]1(CCc2ccccc2)[C@@H](C(=O)N2CCCCC2)C[C@H](CC(=O)NCCC2=CCCCC2)C(=O)N1CC3`: 10.4%; for `Cc1ccc(C(=O)N2CCCC(c3ccccc3)=N2)cc1`: 64.4% (active).
The same measure for `CC(=O)c1c(C)[nH]c(C(=O)COC(=O)CCOc2ccc(C)cc2)c1C`: 11.2%; for `Cc1ccc(-c2c[n+](=O)c3c(n2[O-])CCC3)cc1`: 17.4%; for `CCOC(=O)Cc1ncccc1C(=O)Nc1ccc(OC)cc1`: 25.1%.
The same measure for `CC(C)n1cnc2c(NCc3ccccc3)cc(OCC3CCN(C)CC3)cc21`: 19.4%.
With `Cc1ccc(Nc2nc(CSc3nnnn3-c3ccccc3)cc(=O)[nH]2)cc1`, the inhibition is 81.8% (active).
In the case of `O=C(COC(=O)c1ccc(F)c(S(=O)(=O)N2CCOCC2)c1)NCc1ccc2c(c1)OCO2` it was 7.1%.
In the case of `O=C(CCN1CCCCC1)N=Nc1c(O)[nH]c2ccccc12` it was 22.5%; in that of `Cc1cc(-c2ccc(C)c(S(=O)(=O)NCCCN(Cc3ccccc3)C(C)C)c2)on1`, 22.4%; in that of `COc1cc(NC(=O)COC(=O)c2ccc([N+](=O)[O-])s2)cc(OC)c1OC`, 47.4% (active).
In the case of `Cc1cccc(C)c1Nc1nnc(SCC(=O)NCCCN2CCCC2=O)s1` it was 5.99%; in that of `CC1CC(=NNC(=O)C2COc3ccccc3O2)CC(C)(C)C1` (stereo unspecified), 5.91%.
For `CNC[C@H]1Oc2c(NC(=O)C3CCCCC3)cccc2C(=O)N([C@H](C)CO)C[C@@H]1C`, the inhibition is 6.17%.
In the case of `CCN1CCN(c2c(Cl)cccc2NC(=O)c2ccc(Br)o2)CC1` it was 14.6%; in that of `C=C1c2cccc(OC)c2O[C@H](C(=O)OCC)[C@@H]1CCCCCC`, 1.8%.
In the case of `CC(C)(C)NC(=O)Cn1cnc2cc([N+](=O)[O-])ccc2c1=O` it was 132% (active); in that of `C=CCSc1nnc(NC(=O)c2ccc(NC(C)=O)cc2)s1`, 5.19%.
`N#CC(=C1CCCC1)c1nc(-c2ccc(Cl)cc2)cs1`: the inhibition was 20.1%.
Turning to `O=C(C[C@@H]1C/C=C\CCC(=O)OC[C@@H]2CCCN2C1=O)NCCO`, the inhibition was 4.18%.
The same measure for `O=C(COC(=O)c1ccccc1O)NCc1ccco1`: 9.75%.
`CC(NC(=O)c1cccc2ccccc12)c1ccc2c(c1)CCCC2` (stereo unspecified): the inhibition is 79% (active).
Take `CC(=O)Oc1ccccc1C(=O)Nc1ncc([N+](=O)[O-])s1`: the inhibition was 86% (active).
In the case of `Nc1nc(SCC(=O)Nc2ccc(Cl)c([N+](=O)[O-])c2)n[nH]1`, the inhibition is 0.57%.
The same measure for `COc1ccc2sc(-c3ccc(S(C)(=O)=O)cc3)c(-c3ccc(C(N)=O)cc3)c2c1`: 8.78%.
In the case of `CC(=O)N(C1=C(Cl)C(=O)c2ccccc2C1=O)c1ccc(C(=O)O)cc1` it was 39.2% (active); in that of `Cc1ccsc1C(=O)N/N=C/c1ccc([N+](=O)[O-])cc1`, 53.6%.
On to `O=C(NCC1CC1)c1onc(CSc2ccccc2)c1C(=O)NCC1CC1`, for which the inhibition is 28.4%.
In the case of `Cc1c(C(=O)OC(C)C)sc(NC(=O)c2cccnc2)c1C#N`, the inhibition is 54.5%.
